The text below walks through data of PubChem BioAssay AID485353 (National Center for Advancing Translational Sciences (NCATS), 2010).

Each structure is given as a SMILES string. Screen size: about 330,000 compounds; about 610 (0.18%) were called active. A call without a number means that no potency is given here. Roughly 2% stayed inconclusive and do not appear here. The call rests on the fitted dose curve. Only a selection was taken, and actives are over-represented in it overall.
Potency means the concentration at half of the fitted maximal effect.

The nature of this assay: qHTS of Yeast-based Assay for SARS-CoV PLP. Further: nearly all actives have a fitted effect of over 55% in size. The conditions noted are these: S. cerevisiae expressing SARS-CoV PLpro; Potency: growth rescue; series mostly up to 32.9 µM. For orientation: qHTS replaces the single test concentration by a dilution series.
Consider `O=C(COC(=O)Cc1ccccc1F)NNC(=O)c1ccc(Cl)cc1`, for which the Potency result was “inactive”. Same read-out and setting: the entry for `O=c1[nH]c2ccc(S(=O)(=O)N3CCCC3)cc2[nH]1` is “inactive”; for `COc1ccc(NC(=O)Cn2cc(C(=O)c3ccncc3)c(=O)c3cc(C)ccc32)cc1Cl` it is “inactive”; for `CN(Cc1ccc2nsnc2c1)Cc1nc(Cc2cccc(F)c2)no1` it is “inactive”. Same read-out and setting: the same measure for `Fc1ccc(CNCc2ccc(Br)cc2)cc1`: “inactive”; for `COc1ccc2ccccc2c1/C=N/NC(=O)c1cc(C)[nH]n1`: “inactive”; for `Cc1cc2ccccn2c1C(=O)c1cccc(S(=O)(=O)N2CCOCC2)c1`: “inactive”. The same measure, in the same setting: the figure for `CC(C)=C1C2CCC1C1C(=O)N(NC(=O)c3ccco3)C(=O)C21` (stereo unspecified) is 2.82 µM (active); for `N#Cc1ccc(C2=CC(=O)C[C@H](c3ccc(Cl)cc3)C2)cc1` it is “inactive”; for `CN(C)c1ccc(C(=S)N2CCN(C(=S)Nc3ccc(Cl)cc3)CC2)cc1` it is “inactive”.

For `CCc1cccc2c(C#N)cn(CC(=O)N3CCOCC3)c12`, the Potency entry is “inactive”. Same read-out and setting: the same measure for `COc1ccc(NC(=O)C(NC(C)=O)C(=O)NCc2ccccc2Cl)cc1` (stereo unspecified): “inactive”. Same read-out and setting: the figure for `O=C(CN1C(=O)/C(=C\c2ccc(C(F)(F)F)cc2)Sc2ccccc21)NCc1ccco1` is 12.6 µM (active); for `COC(=O)CCC(=O)N1CCCC(CO)(Cc2ccccc2)C1` (stereo unspecified) it is “inactive”. Take `Cc1cc2ccccc2n2c(SCC(=O)N3CCN(C(=O)c4ccco4)CC3)nnc12`: the Potency entry is “inactive”. Still for that read-out and setting: the figure for `Cc1ccc(SCC(=O)c2sc(-c3ccccc3)nc2C)cc1` is 3.55 µM (active).

For the molecule `CCC(=O)Nc1nc(OC)cc(OC)n1`, the Potency result was “inactive”. On the same count and under the same terms, the same measure for `CC(C#N)(NC(=O)CN1CCN(S(=O)(=O)c2cc(C(F)(F)F)ccc2Cl)CC1)C1CC1` (stereo unspecified): “inactive”. Turning to `CC(C)C(C)NC(=O)COc1nc2ccccc2nc1N(C)C1CCCCC1` (stereo unspecified), the Potency result is “inactive”.

On to `COc1cc(C2C(C(=O)OCCC#N)=C(C)NC3=C2S(=O)(=O)c2ccccc23)cc(OC)c1OC` (stereo unspecified), for which the Potency entry was “inactive”. The same measure, in the same setting: the same measure for `COC(=O)c1ccc(/C=N/OCC(=O)Nc2cc(F)ccc2F)cc1`: “inactive”. Still for that read-out and setting: the same measure for `Nc1nonc1-n1nnc(C(=O)N/N=C/c2c[nH]c3ccccc23)c1-c1ccccc1`: “inactive”; for `CCC1CCCCN1C(=O)CSc1nc2c(c(=O)n1C)SC(C)C2` (stereo unspecified): “inactive”. Still for that read-out and setting: the same measure for `COc1ccc2cc(-c3[nH]ncc3CNCCn3nc(C)cc3C)ccc2c1`: “inactive”; for `Cc1ccc2occ(/C=N/NC(=O)c3ccccc3C)c(=O)c2c1`: “inactive”.

As for `COc1ccc(C2N=C(N)N=C(N)N2c2ccccc2)cc1OC` (stereo unspecified), the Potency result was “inactive”. With `Cc1nc2ccc(C(=O)N/N=C/c3ccc(O)cc3)cc2[nH]1`, the Potency result was “inactive”. Still for that read-out and setting: the entry for `CC(C)N1CCC(=NNc2ccc([N+](=O)[O-])cc2S(=O)(=O)N2CCOCC2)CC1` is “inactive”. Still for that read-out and setting: the entry for `O.O.O.O=S(=O)([O-])OC[C@H]1O[C@@H](O[C@]2(COS(=O)(=O)[O-])O[C@H](OS(=O)(=O)[O-])[C@@H](OS(=O)(=O)[O-])[C@@H]2OS(=O)(=O)[O-])[C@H](OS(=O)(=O)[O-])[C@@H](OS(=O)(=O)[O-])[C@@H]1OS(=O)(=O)[O-].[Al]` is “inactive”. Still for that read-out and setting: the same measure for `CCOC(=O)c1c(N)c(C#N)nn1-c1ccccc1C(=O)OC`: “inactive”.

Consider `Cc1cc(OCCOc2cccc3cccnc23)c(C)cc1Cl`, for which the Potency entry is “inactive”. Regarding `Cc1ccc(S(=O)(=O)N2[C@@H](c3cccc(Cl)c3)C(C(=O)O)=CC[C@H]2c2ccc(Cl)c(Cl)c2)cc1`, the Potency entry is “inactive”. For the molecule `CC(=O)c1cn(CCCCCCCCCCn2cc(C(C)=O)c(=O)[nH]c2=O)c(=O)[nH]c1=O`, the Potency result was “inactive”. Consider `COc1ccc(CCN2CC(C(=O)NCCN3CCNC3=O)CCC2=O)cc1` (stereo unspecified), for which the Potency entry is “inactive”. On to `COc1ccc(-c2[nH]ncc2/C=N/NC(=O)c2cc(Br)ccc2O)c(OC)c1`, for which the Potency entry was “inactive”. For `CC(C)CCNC(=O)C1CCCN(S(=O)(=O)c2ccc(F)cc2)C1` (stereo unspecified), the Potency result was “inactive”. `CCn1c(=O)c(=O)n(CC)c2cc(N3CCCCC3)c(NC(=O)c3ccc(Cl)cc3)cc21`: the Potency entry was “inactive”. The same measure, in the same setting: the entry for `CC(=O)c1ccc(NC(=O)C2CC(=O)Nc3nc4ccccc4n32)cc1` (stereo unspecified) is “inactive”. Still for that read-out and setting: the same measure for `COC(=O)C1(C)NC(c2ccc(C)cc2)C2C(=O)N(c3ccc(F)cc3)C(=O)C21` (stereo unspecified): “inactive”. Turning to `Nc1nonc1-n1nnc(C(=O)N/N=C/c2cc(Br)ccc2O)c1CSC1=NCCS1`, the Potency was 4.47 µM (active). For the molecule `CCN(C(=O)c1ccc(Br)cc1)c1ccccc1`, the Potency result was “inactive”. Same read-out and setting: the same measure for `O=C(CCl)N(Cc1cccc([N+](=O)[O-])c1)c1cccc(Cl)c1`: “inactive”; for `CC12CCC(C(=O)N(NC(=O)c3ccccc3O)C1=O)C2(C)C` (stereo unspecified): 2.82 µM (active); for `Cc1c2cnn(-c3ccccc3)c(=O)c2c(C)n1CCCC(=O)N1CCN(C)CC1`: “inactive”.

With `CCOC(=O)c1c(N)sc2c1CCCC2=O`, the Potency entry is “inactive”. On to `CCN(CC)S(=O)(=O)c1ccc2nc(CSc3nnnn3-c3ccc(O)cc3)[nH]c2c1`, for which the Potency entry is “inactive”. Still for that read-out and setting: the same measure for `CCc1cccc2c3c([nH]c12)C(CC)(CC(=O)O)OCC3` (stereo unspecified): 20 µM (active); for `COc1cccc(NC(=S)NC(=O)c2c(Cl)c(C)nn2C)c1`: “inactive”; for `O=C(CNC(=O)C12CC3CC(CC(C3)C1)C2)OCC(=O)N1CCCCC1`: “inactive”.

`CC1CCCCC1NC(=O)/C(C#N)=C/C=C/c1ccccc1[N+](=O)[O-]` (stereo unspecified): the Potency result was “inactive”.

Turning to `COc1ccc(C)cc1NC(=O)CSc1ccc(Cl)cc1`, the Potency result was “inactive”.

Take `S=C(NCC1COc2ccccc2O1)Nc1ccc(Br)cc1` (stereo unspecified): the Potency entry is “inactive”. Still for that read-out and setting: the entry for `COC(=O)c1ccc(NC(=O)CN(c2ccc(C)cc2)S(=O)(=O)c2c(C)n[nH]c2C)cc1` is “inactive”. As for `CC(=N\NC(=O)c1cc(Br)ccc1O)/C(=N/O)C(=O)Nc1ccccc1`, the Potency entry is “inactive”. On the same count and under the same terms, the entry for `CN(C)C(=O)N1CCNCC1` is “inactive”. As for `CN(C(=O)COC(=O)CCCc1c[nH]c2ccccc12)c1c(N)n(Cc2ccccc2)c(=O)[nH]c1=O`, the activity, positive = growth rescue is 2.28% [at 6.58 µM] (inactive). As to `O=C(C(NS(=O)(=O)c1cccc2nsnc12)c1ccccc1)N1CCN(c2ccccc2)CC1` (stereo unspecified), the Potency result is “inactive”. On to `CCc1ccccc1N1C(=O)C2C3CC(=O)C(c4ccccc43)C2C1=O` (stereo unspecified), for which the Potency entry was “inactive”.

For the molecule `CCCCCOc1ccc(/C=C/C(=O)NCCc2nc3ccccc3[nH]2)cc1OC`, the Potency entry is “inactive”. For `COc1ccc(/C=N/NC(=O)c2ccncc2)cc1CN1CCCc2ccccc21`, the Potency entry is “inactive”. Still for that read-out and setting: the same measure for `CCOC(=O)C1C(=O)OC2(CCCC2)C1C(=O)OCC` (stereo unspecified): “inactive”.
